Source: the supplement of paper PMC5919970
The full ranking holds about 2,000 compounds; the median of “fractional viability relative to vehicle” is about 0.91, and the lowest 2% start at about 0.045. This is one part of a sample in which the lowest values are shown more often than they occur.

System: TYKNU
Assay: fractional viability relative to vehicle; TYKNU is a high-grade serous ovarian cancer line; higher = less growth inhibition
Conditions: 72 h
Method in brief: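 TYKNU control cells or lentiCRISPRv2 knockout derivatives were plated at 500 cells per well in duplicate into drug-stamped 384-well plates holding a ~2100-compound library at 2 or 10 μM. Culture was in RPMI 1640 with 10% FBS at 37 °C in 5% CO2, with 72 h of drug treatment. Viability was measured by Cell Titer Glo luminescence, and the averaged duplicate treatment wells were normalised to duplicate control wells at the same plate position.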

[1] = 2uM, genotype: DNM1L knockout (sgDNM1L #1)
[2] = 2uM, genotype: sgCTRLA1 (non-targeting control)
[3] = 10uM, genotype: DNM1L knockout (sgDNM1L #1)
[4] = 10uM, genotype: sgCTRLA1 (non-targeting control)

Compound | fractional viability [1] | fractional viability [2] | fractional viability [3] | fractional viability [4]
Nc1ccc(-c2ccc3ncc4ccc(=O)n(-c5cccc(C(F)(F)F)c5)c4c3c2)cn1 [Torin 2] | 0.125 | 0.114 | 0.114 | 0.0945
COc1ccc(-c2ccc3ncc4c(c3c2)n(-c2ccc(N3CCNCC3)c(C(F)(F)F)c2)c(=O)n4C)cn1 | 0.0297 | 0.0315 | 0.0158 | 0.0115
O=C(Nc1ccc(OC(F)(F)F)cc1)c1sccc1NCc1ccnc2ccccc12 | 0.926 | 0.906 | 0.215 | 0.181
CN1CCN(c2c(F)cc3c(=O)c(C(=O)O)cn4c3c2OCN4C)CC1 [Marbofloxacin] | 1.13 | 1.21 | 0.971 | 1.01
Cc1c(C(=O)NN2CCCCC2)nn(-c2ccc(Cl)cc2Cl)c1-c1ccc(Cl)cc1 [Rimonabant] | 1.11 | 1.01 | 0.575 | 0.753
CNC(=O)c1ccc(Nc2ncc(C(F)(F)F)c(NCc3nccnc3N(C)S(C)(=O)=O)n2)cc1 | 0.702 | 0.772 | 0.213 | 0.179
CC(C)(O)c1ccccc1CC[C@@H](SCC1(CC(=O)O)CC1)c1cccc(/C=C/c2ccc3ccc(Cl)cc3n2)c1 [Montelukast Sodium] | 0.809 | 1.13 | 0.762 | 1.05
CCS(=O)(=O)Nc1ccc2c(c1)/C(=C(/Nc1ccc(CN3CCCCC3)cc1)c1ccccc1)C(=O)N2 [Hesperadin] | 0.316 | 0.329 | 0.0548 | 0.0381
CN(C)Cc1cccc(N/C(=C2\C(=O)Nc3cc(C(N)=O)ccc32)c2ccccc2)c1 | 1.01 | 0.992 | 1.05 | 0.912
COC(=O)c1ccc2c(c1)NC(=O)/C2=C(\Nc1ccc(N(C)C(=O)CN2CCN(C)CC2)cc1)c1ccccc1 [Nintedanib (BIBF 1120)] | 0.903 | 0.889 | 0.152 | 0.147
CC#CCn1c(N2CCC[C@@H](N)C2)nc2c1c(=O)n(Cc1nc(C)c3ccccc3n1)c(=O)n2C [Linagliptin] | 1.22 | 1.14 | 0.918 | 0.986
NC(=O)c1cn(Cc2c(F)cccc2F)nn1 [Rufinamide] | 0.992 | 1.08 | 1.07 | 1.04
Cc1cc(C)nc(NS(=O)(=O)c2ccc(NC(=S)NC(=O)COc3ccc(Br)cc3Cl)cc2)n1 | 1.05 | 1.04 | 0.706 | 1.08
CN1CCN(c2ccc(Nc3cc(-c4cccc(-n5ccc6cc(C7CC7)cc(F)c6c5=O)c4CO)cn(C)c3=O)nc2)CC1 | 0.836 | 0.97 | 0.114 | 0.182
CCOC(=O)[C@@H](N)Cc1ccc(-c2cc(O[C@H](c3ccc(Cl)cc3-n3ccc(C)n3)C(F)(F)F)nc(N)n2)cc1 [Telotristat Etiprate (LX 1606 Hippurate)] | 0.777 | 1.1 | 0.0468 | 0.12
CC(NC(=O)C(Cc1ccccc1)NC(=O)OCc1ccccc1)C(=O)CF (configuration not stated) | 0.85 | 0.869 | 0.793 | 0.606
COC[C@H](NC(=O)c1cnc(C)s1)C(=O)N[C@@H](COC)C(=O)N[C@@H](Cc1ccccc1)C(=O)[C@@]1(C)CO1 [Oprozomib (ONX 0912)] | 0.0658 | 0.0656 | 0.055 | 0.0445
COc1ccc(C[C@H](NC(=O)[C@H](C)NC(=O)CN2CCOCC2)C(=O)N[C@@H](Cc2ccccc2)C(=O)[C@@]2(C)CO2)cc1 | 0.0589 | 0.0514 | 0.0565 | 0.0416
COC(=O)[C@H](Cc1ccccc1)NC(=O)[C@@H](N)CC(=O)O [Aspartame] | 1.02 | 1.15 | 0.941 | 0.985
CC(C)C[C@H](NC(=O)[C@H](CCc1ccccc1)NC(=O)CN1CCOCC1)C(=O)N[C@@H](Cc1ccccc1)C(=O)N[C@@H](CC(C)C)C(=O)[C@@]1(C)CO1 [Carfilzomib (PR-171)] | 0.0773 | 0.0587 | 0.0559 | 0.057
CC(C)C[C@H](NC(=O)[C@H](Cc1ccccc1)NC(=O)c1cnccn1)B(O)O [Bortezomib (PS-341)] | 0.1 | 0.0838 | 0.101 | 0.0762
C[C@@]1(C(=O)Nc2ccc(F)nc2)CCCN1c1nc(Nc2cc(C3CC3)n[nH]2)c2cccn2n1 | 0.561 | 0.689 | 0.282 | 0.252
O=C(N/N=C/c1cc(O)c(O)cc1O)c1cc2ccccc2cc1O [Dyngo-4a] | 0.912 | 1.05 | 0.857 | 0.867
Oc1ccc(Cc2nc3c(Cc4ccccc4)nc(-c4ccc(O)cc4)cn3c2O)cc1 [Coelenterazine] | 0.928 | 1.05 | 0.977 | 0.839
O=C1N=C(O)NC1(c1ccccc1)c1ccccc1 [Phenytoin sodium] | 1.03 | 1.09 | 0.864 | 1.04
CCc1cc(Nc2nccc(-c3c(-c4ccc(OC)c(C(=O)Nc5c(F)cccc5F)c4)nc4ccccn34)n2)c(OC)cc1N1CCC(N2CCN(S(C)(=O)=O)CC2)CC1 | 1.12 | 1.04 | 0.72 | 0.915
CC(O)c1cc(C(=O)N[C@@H](C)Cn2ccc(-c3ccc(C#N)c(Cl)c3)n2)n[nH]1 (some centres not stated) | 0.762 | 0.897 | 0.94 | 0.769
CN(C)Cc1c(C(=O)NCCOc2ccc(C(=O)NO)cc2)oc2ccccc12 | 0.184 | 0.244 | 0.0877 | 0.133
